Calls of active or inactive are those of the source. How the calls were made is not given here.
These compounds were tested against Pantothenate synthetase (Mycobacterium tuberculosis (strain ATCC 25618 / H37Rv)) (UniProt P9WIL5) (assay: Recombinant Mtb pantothenate synthetase (PanC) inhibitors, coupled enzyme, confirmatory (AID 375;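 further: 0% = full reaction with vehicle and 100% = no enzyme background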)). Conditions: coupled enzyme assay; at 10 µM, stronger effect = higher value.
Pantothenate synthetase (Mycobacterium tuberculosis (strain ATCC 25618 / H37Rv)), sequence (P9WIL5 whole entry, looked up): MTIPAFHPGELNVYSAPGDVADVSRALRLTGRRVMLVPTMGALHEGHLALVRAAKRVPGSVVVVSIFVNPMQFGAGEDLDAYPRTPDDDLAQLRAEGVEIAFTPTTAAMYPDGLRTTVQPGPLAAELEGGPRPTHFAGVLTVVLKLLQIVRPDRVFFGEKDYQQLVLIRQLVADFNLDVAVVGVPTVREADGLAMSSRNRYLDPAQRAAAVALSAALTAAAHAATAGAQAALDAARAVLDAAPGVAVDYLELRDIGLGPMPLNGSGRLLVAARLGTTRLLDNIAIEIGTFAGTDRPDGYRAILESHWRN

Which inhibition does the source give for `Cc1ccc2cccc(SCC(=O)N3CCOCC3)c2n1` here?
Its inhibition is 5% (inactive).

Which inhibition does the source give for `Cc1cc(=O)[nH]c(=S)n1-c1ccccc1` here?
The inhibition was 17% (inactive).

How did the inhibition turn out when `Cc1occc1C(=O)N1CCN(c2ncccn2)CC1` was run?
Its inhibition is 6% (inactive).

How did the inhibition turn out when `COc1cccc(NC(=O)COc2ccccc2C(N)=O)c1` was run?
Its inhibition is 0% (inactive).

With `CCN=C1SC(CC(=O)Nc2ccccc2)C(=O)N1CC` (stereo not given) as the compound, how does the inhibition read?
The inhibition was 5% (inactive).

How did the inhibition turn out when `Cc1cccc(-c2noc(CCC(=O)Nc3ccccc3)n2)c1` was run?
The inhibition was 5% (inactive).

For `CCOc1ccc(-c2nc(C#N)c(N3CCN(C)CC3)o2)cc1`, which inhibition is on record?
Its inhibition is 2% (inactive).

How did the inhibition turn out when `COc1ccc(C2C(C#N)=C(C)NC3=C2C(=O)CC(C)(C)C3)c(OC)c1` (stereo not given) was run?
Its inhibition is 0% (inactive).

With `O=C(c1ccc2nc(N3CCCCC3)sc2c1)N1CCN(c2ccccn2)CC1` as the compound, how does the inhibition read?
Its inhibition is 0% (inactive).

Which inhibition does the source give for `Clc1ccccc1-c1nnc2sc(-c3ccccn3)nn12` here?
Its inhibition is 0% (inactive).

Which inhibition does the source give for `O=C(NCc1ccco1)c1c2c(nc3ccccc13)CCC2` here?
Its inhibition is 0% (inactive).

Which inhibition does the source give for `CCOC(=O)c1cc2c(=O)n3cccc(C)c3nc2n(Cc2ccco2)c1=NC(=O)c1cccnc1` here?
The inhibition was 0% (inactive).

How did the inhibition turn out when `CCCn1c(=O)c2ccccc2n2c(SCc3cc(=O)n4ccsc4n3)nnc12` was run?
The inhibition was 0% (inactive).

Which inhibition does the source give for `CCN(CC)C(=O)Cn1ncc2c1-c1ccccc1OC2` here?
The inhibition was 0% (inactive).

With `COC(=O)CCC(=O)Nc1cccc(Cl)c1` as the compound, how does the inhibition read?
The inhibition was 0% (inactive).

How did the inhibition turn out when `Cc1c(NC(=O)CSc2nnc3sc4ccccc4n23)c(=O)n(-c2ccccc2)n1C` was run?
The inhibition was 0% (inactive).

With `Cc1cccc(NC(=O)c2cnc3sccn3c2=O)n1` as the compound, how does the inhibition read?
The inhibition was 4% (inactive).

How did the inhibition turn out when `Cc1cc(C)c(OCC(=O)Nc2ccc3c(c2)OCO3)cc1C` was run?
Its inhibition is 2% (inactive).

For `Cn1c(=O)cc(OCCCC(=O)Nc2ccc3c(c2)OCCO3)c2ccccc21`, which inhibition is on record?
Its inhibition is 1% (inactive).

With `CCCCn1c(SCC(=O)OCC)nc2c1c(=O)[nH]c(=O)n2C` as the compound, how does the inhibition read?
The inhibition was 2% (inactive).

`CCOc1ccc2c(c1)c1nnc(SCC(=O)N3CCC(C)CC3)nc1n2C` was tested. Which inhibition did it give?
Its inhibition is 1% (inactive).

With `O=C(Cn1nnc(-c2ccc(S(=O)(=O)N3CCCC3)cc2)n1)NCC1CCCO1` (stereo not given) as the compound, how does the inhibition read?
Its inhibition is 0% (inactive).

How did the inhibition turn out when `Cc1nn(-c2ccc(F)cc2)c(C)c1NS(=O)(=O)c1ccc(Cl)cc1` was run?
Its inhibition is 11% (inactive).

With `CCCCOC(=O)c1cccc(NC(=O)CC)c1` as the compound, how does the inhibition read?
The inhibition was 0% (inactive).

How did the inhibition turn out when `CC(NC(=O)Nc1ccccc1)C(c1cccs1)N1CCOCC1` (stereo not given) was run?
Its inhibition is 0% (inactive).

With `CCN(C(=O)c1cccs1)c1nnc(-c2ccncc2)s1` as the compound, how does the inhibition read?
The inhibition was 0% (inactive).

With `CCOC(=O)c1ccc(NS(=O)(=O)c2ccc(SC)cc2)cc1` as the compound, how does the inhibition read?
Its inhibition is 0% (inactive).

With `O=C1N=C(N2CCOCC2)CS1` as the compound, how does the inhibition read?
The inhibition was 0% (inactive).

With `CCOC(=O)C1=C(C)NC2=C(C(=O)CC(C)(C)C2)C1c1ccc(N(C)C)cc1` (stereo not given) as the compound, how does the inhibition read?
The inhibition was 0% (inactive).

How did the inhibition turn out when `c1ccc(CC2CCN(c3nc4ccccc4n4nnnc34)CC2)cc1` was run?
The inhibition was 11% (inactive).

With `COc1cc(-c2noc(-c3ccccc3C(=O)NCc3ccco3)n2)cc(OC)c1OC` as the compound, how does the inhibition read?
The inhibition was 9% (inactive).

Which inhibition does the source give for `CC(C)CC(=O)CN1C(=O)C2(OCCO2)c2ccccc21` here?
The inhibition was 0% (inactive).

With `COc1cc(OC)cc(-c2nnc(Nc3nc4c(F)cccc4s3)o2)c1` as the compound, how does the inhibition read?
Its inhibition is 12% (inactive).

With `CC1(C)NC(=O)N(CC(O)CN2CCCCC2)C1=O` (stereo not given) as the compound, how does the inhibition read?
Its inhibition is 0% (inactive).

For `CCOC(=O)c1c(C)c(C(=O)NCCN2CCOCC2)c(C)n1C`, which inhibition is on record?
The inhibition was 4% (inactive).

`Cn1c(=O)c2c(nc(NCCCO)n2C/C=C/c2ccccc2)n(C)c1=O` was tested. Which inhibition did it give?
Its inhibition is 4% (inactive).

`Cc1ccc(C)n1-n1c(C)nc2sc(-c3ccccc3)cc2c1=O` was tested. Which inhibition did it give?
The inhibition was 0% (inactive).

Which inhibition does the source give for `CCN(CCCCOC(=O)c1ccc(OC)c(OC)c1)C(C)Cc1ccc(OC)cc1` (stereo not given) here?
The inhibition was 9% (inactive).

How did the inhibition turn out when `COC(=O)Nc1ccc(C)cc1NC(=O)OC` was run?
Its inhibition is 2% (inactive).

`COc1ccc(C(c2nnnn2C2CCCC2)N2CCC(C)CC2)c(OC)c1` (stereo not given) was tested. Which inhibition did it give?
The inhibition was 3% (inactive).

— PubChem BioAssay
